Results from PubChem BioAssay.
Activity calls are given as the source filed them.

What follows are compounds tested against E3 ubiquitin-protein ligase XIAP (Homo sapiens) (UniProt P98170) (assay: small molecules binding XIAP protein – biophysical, small-molecule microarray, fluorescence 635 nm, primary screen (AID 1181;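 also: score merges 667 nm emission and signal to noise over triplicate slides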)). Details: higher = more signal.
Chain of E3 ubiquitin-protein ligase XIAP (Homo sapiens) (P98170 whole entry, looked up): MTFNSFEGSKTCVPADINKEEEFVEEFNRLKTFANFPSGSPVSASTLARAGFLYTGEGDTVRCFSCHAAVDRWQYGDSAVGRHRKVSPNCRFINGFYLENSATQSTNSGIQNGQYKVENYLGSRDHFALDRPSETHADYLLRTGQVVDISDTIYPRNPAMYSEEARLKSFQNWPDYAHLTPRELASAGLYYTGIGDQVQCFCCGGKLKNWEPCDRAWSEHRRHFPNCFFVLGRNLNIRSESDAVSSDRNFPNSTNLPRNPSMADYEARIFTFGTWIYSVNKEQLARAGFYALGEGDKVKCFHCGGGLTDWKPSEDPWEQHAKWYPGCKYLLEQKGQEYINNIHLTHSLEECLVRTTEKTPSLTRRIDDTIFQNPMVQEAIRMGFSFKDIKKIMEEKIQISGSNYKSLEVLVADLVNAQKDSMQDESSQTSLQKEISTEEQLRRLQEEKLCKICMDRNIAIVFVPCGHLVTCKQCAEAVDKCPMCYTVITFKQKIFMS

Compound	composite z-score
Cn1cccc1C(O)C1C=CC2C(=O)NC(=O)C2N1Nc1ccccn1 (centres undefined)	0.203
CCCC[C@H]1OB(O)C[C@H]2C1=C(C)C[C@H]1C(=O)N(C)C(=O)[C@H]12	-0.256
Cc1ccc(S[C@]2(C(=O)NCC(F)(F)F)CC(=O)N(Cc3ccccc3Cl)[C@@H]2c2ccc(CO)cc2I)cc1	0.0256
CC(C)NC(=O)[C@@H]1c2ccccc2C(=O)N(CC23CC4CC(CC(C4)C2)C3)[C@H]1c1ccc(CO)cc1	-0.0172
CCc1cccc(NC(=O)O[C@H]2[C@H](OC(=O)Nc3ccc4c(c3)OCO4)[C@@H](OC(=O)Nc3ccc4c(c3)OCO4)[C@@H](OC)O[C@@H]2CO)c1	-0.173
CC(C)OC(=O)C=C1C[C@@H](c2ccc(C#N)cc2)O[C@@H](c2ccc(C#N)cc2)O1	-0.0994
COC(=O)C1=CCC(c2cccc(Cl)c2)O1 (centres undefined)	-0.0962
CCCC[C@@H](O)C1=C(C)C[C@H]2C(=O)N(Cc3ccccc3)C(=O)[C@H]2[C@H]1CO	-0.0911

The compounds below were run on XIP peptide (Xip251-270) binding (assay: XIP fragment 251-270 binding compounds – biochemical, small-molecule microarray, fluorescence 635/667 nm, 0.1 µg/mL protein, primary screen (AID 1182)). Details: fluorescent protein binding, 635 nm, higher = more signal, called active from +8 up or from −8 down.

Compound	composite z-score
CC(C)c1ccc(NN2C(C(O)c3ccc4c(c3)OCO4)C=CC3C(=O)N(c4ccccc4)C(=O)C32)cc1 (centres undefined)	0.803 (inactive)
CN1C(=O)[C@@]2(CCC(=O)OC(C)(C)C)N=C(c3ccc(OCCCO)cc3)O[C@H]2c2ccccc21	0.0792 (inactive)
COC(=O)[C@@]1(Cc2ccc(F)cc2)[C@@H]2C(=CC(=O)[C@H]2CC(=O)C(=O)N(C)C)CN1C(=O)c1ccccc1	0.0142 (inactive)
O=C(CS)NCCCCCNC(=O)[C@H]1C[C@H]2C(=O)N3CCC[C@H]3C(=O)N2[C@H]1c1cccc(OCCO)c1	0.81 (inactive)
C=CCOC(=O)[C@H]1[C@@H]2C(=O)O[C@@H](c3ccccc3)[C@@H](c3ccccc3)N2[C@@H](c2ccc(OCCOC(=O)[C@H]3C[C@H]4C(=O)N[C@@H](Cc5ccccc5)C(=O)N4[C@H]3c3ccc(O)cc3)cc2)[C@]12C(=O)Nc1ccccc12	2.32 (inactive)
COc1ccc([Si](C)(C)[C@@H]2[C@@H](CCO)O[C@]3(C(=O)N(Cc4ccc(NC(C)=O)cc4)c4ccccc43)[C@H]2C)cc1	0.935 (inactive)
CCCCCN1CC=CC23O[C@@H]4C=CCOC(=O)[C@@H]4[C@H]2C(=O)N(CCCCCCO)[C@@H]3C1=O (some centres undefined)	0.282 (inactive)
COC(=O)C1(C)C=C2C(=C(c3ccccc3)C(=O)C2C)CN1 (centres undefined)	-0.21 (inactive)
CC(C)N1CC=CC23O[C@@H]4C=CCCOC(=O)C4[C@H]2C(=O)N(CCCCCCO)[C@@H]3C1=O (some centres undefined)	-0.543 (inactive)
COc1ccc([Si](C)(C)[C@H]2[C@H](CCO)O[C@@]3(C(=O)N(Cc4cccc(NC(=O)[C@H](C)O)c4)c4ccccc43)[C@@H]2C)cc1	-0.201 (inactive)
COc1ccc(CCNC(=O)[C@@H]2c3ccccc3C(=O)N(c3ccc(C)cn3)[C@H]2c2ccc(CO)cc2)cc1	-1.02 (inactive)
C=CCNC(=O)[C@H]1[C@@H]2C(=O)O[C@@H](c3ccccc3)[C@@H](c3ccccc3)N2[C@@H](c2ccc(O)cc2)[C@]12C(=O)N(C(=O)OCCOC)c1ccc(C#CC3=CCCCC3)cc12	0.514 (inactive)
[N-]=[N+]=NCc1ccccc1[C@@H]1OC(c2ccc(OCCCO)cc2)=N[C@]1(Cc1ccccc1)C(=O)N1CCOCC1	0.713 (inactive)
CC(C)C[C@@H]1NC(=O)[C@H]2C[C@@H](C(=O)NCCCCCCN(C)C)[C@@H](c3cccc(OCCO)c3)N2C1=O	2.09 (inactive)
C=C(/C(=C/C[C@@H](OC(=O)c1ccncc1)c1ccc(OCCO)cc1)c1cnc2ccccc2c1)C(C)C	-0.214 (inactive)
CS(=O)(=O)CCOC(=O)C1=CC(CCCO)=CC(c2cccs2)N(Cc2cccc(OC(F)(F)F)c2)C=C1C(=O)OCCS(C)(=O)=O (centres undefined)	1.17 (inactive)
COCCCNC(=O)[C@]1(CCC(=O)OC(C)(C)C)N=C(c2ccc(OCCCO)cc2)O[C@@H]1c1ccccc1N=[N+]=[N-]	0.448 (inactive)
Cc1ccc(C2CC=C(C(=O)O)CN2S(=O)(=O)c2ccc(C)cc2)cc1 (centres undefined)	0.911 (inactive)

Compound	composite z-score
O=C1O[C@@H](c2ccccc2)[C@@H](c2ccccc2)N2[C@@H](c3ccc(OCCO)cc3)[C@]3(C(=O)Nc4ccccc43)[C@@H](C(=O)N3CCN(c4ncccn4)CC3)[C@H]12	0.0629 (inactive)
COCCOC(=O)N1C(=O)[C@@]2(c3cc(C#CCNC(N)=O)ccc31)[C@H](c1ccccc1OCCO)N1[C@H](c3ccccc3)[C@H](c3ccccc3)OC(=O)[C@H]1[C@@H]2C(=O)N1CCN(c2ncccn2)CC1	0.521 (inactive)
COCCOC(=O)N1C(=O)[C@@]2(c3cc(C#Cc4ccc(OC)cc4)ccc31)[C@H](C(=O)N1CCN(c3ncccn3)CC1)[C@H]1C(=O)O[C@H](c3ccccc3)[C@H](c3ccccc3)N1[C@@H]2c1ccc(OCCO)cc1	0.115 (inactive)
CN(C)CCCNC(=O)[C@@H]1c2ccccc2C(=O)N(Cc2cc(F)cc(C(F)(F)F)c2)[C@H]1c1ccc(CO)cc1	0.782 (inactive)
CCCNC(=O)[C@@H]1c2ccccc2C(=O)N(c2ccc(C)cn2)[C@H]1c1ccc(CO)cc1	-0.239 (inactive)
CN1C(=O)C2C=CC(C(O)c3ccc(I)cc3)N(NC(=O)OC(C)(C)C)C2C1=O (centres undefined)	0.0031 (inactive)
COC(=O)c1c(CC[C@@H](CO)NC(=O)N[C@H](Cc2ccccc2)Cn2cc(-c3ccccc3N)nn2)oc(C(C)=O)c1C(=O)OC	0.0074 (inactive)
CCCC=C(CCC)[C@@H](NC(=O)c1ccc(-c2ccccc2)cc1)c1ccc(C(=O)OC)cc1	-0.144 (inactive)
COCC(=C=CC[C@@H](O)c1ccccc1OCCO)CCO	0.291 (inactive)
CC1CC/C=C\[C@H]2OC34C=CCN(C(C)C)C(=O)[C@H]3N(CCCO)C(=O)[C@@H]4C2C(=O)O1 (some centres undefined)	0.94 (inactive)
Cn1cccc1C(O)C1C=CC2C(=O)NC(=O)C2N1Nc1ccccn1 (centres undefined)	-0.262 (inactive)
CCCC[C@H]1OB(O)C[C@H]2C1=C(C)C[C@H]1C(=O)N(C)C(=O)[C@H]12	0.756 (inactive)
Cc1ccc(S[C@]2(C(=O)NCC(F)(F)F)CC(=O)N(Cc3ccccc3Cl)[C@@H]2c2ccc(CO)cc2I)cc1	0.292 (inactive)
CC(C)NC(=O)[C@@H]1c2ccccc2C(=O)N(CC23CC4CC(CC(C4)C2)C3)[C@H]1c1ccc(CO)cc1	0.166 (inactive)
CCc1cccc(NC(=O)O[C@H]2[C@H](OC(=O)Nc3ccc4c(c3)OCO4)[C@@H](OC(=O)Nc3ccc4c(c3)OCO4)[C@@H](OC)O[C@@H]2CO)c1	0.0979 (inactive)
CC(C)OC(=O)C=C1C[C@@H](c2ccc(C#N)cc2)O[C@@H](c2ccc(C#N)cc2)O1	1.1 (inactive)
COC(=O)C1=CCC(c2cccc(Cl)c2)O1 (centres undefined)	-0.0103 (inactive)
CCCC[C@@H](O)C1=C(C)C[C@H]2C(=O)N(Cc3ccccc3)C(=O)[C@H]2[C@H]1CO	-0.38 (inactive)
